This is one part of a sample in which hits are shown more often than they occur.
LmPK inh – qHTS Assay for Inhibitors of Leishmania Mexicana Pyruvate Kinase (LmPK). purified LmPK, Kinase-Glo ATP luminescence, 1 h. Potency, µM (series often up to 57.5 µM), most hits filed as inhibitors. 290,000 tested, 0.37% active. AID 1721, 2009
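ATP generated from ADP (0.1 mM) and PEP (0.5 mM) by 0.1 nM LmPK over 1 h at room temperature (pH 7.2 imidazole buffer) was detected by coupled luciferase luminescence. Values were normalized to uninhibited and no-enzyme wells.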
Sm TGR block – qHTS Assay for the Inhibitors of Schistosoma Mansoni Peroxiredoxins | Schistosoma mansoni thioredoxin glutathione reductase (TGR), Q962Y6 | purified TGR, DTNB reduction, TNB absorbance 405 nm | Potency, µM (series often up to 114 µM), usual class: inhibitors | 360,000 tested, 3% active | AID 485364, 2010; further: nearly all actives have a fitted effect of over 60% in size
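First, TGR (20 nM dispensed) and NADPH were mixed with compound. Second, a 15 min room-temperature incubation followed. Third, further NADPH and then DTNB were added to start the reaction. Finally, TNB absorbance was monitored kinetically.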
TbPYK inhibitor – qHTS of Trypanosoma Brucei Inhibitors; pyruvate kinase (Trypanosoma brucei), Q57TT1; TbPYK enzyme, Kinase-Glo Plus ATP luminescence, 45 min; Potency, µM (highest dose often 76.8 µM), most hits filed as inhibitors; 410,000 tested, 0.12% active; AID 624173, 2012; further: nearly all actives have a fitted effect of over 50% in size
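ADP (130 uM final) triggers the TbPYK reaction after compound addition; incubation is 45 min at room temperature. Kinase-Glo Plus is then added and luminescence imaged. Normalized data are fitted to concentration-effect curves.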
Cycloheximide cs – Cycloheximide Counterscreen for Small Molecule Inhibitors of Shiga Toxin; 300,000 tested, 12% active; AID 2314, 2010; cell reporter, cycloheximide protein synthesis inhibition counterscreen; max response, %; in the data active means max response mostly above about 13%, no sharp cut-off; inactive means mostly below about 14%; further: read at 38.3 µM for the half of the compounds with a filed dose
FBPA Giardia inh – qHTS Assay for Inhibitors of Fructose-1,6-bisphosphate Aldolase from Giardia Lamblia | Potency, µM (titrated, usually from 59.6 µM), hits mostly inhibitors | AID 2451, 2010 | 290,000 tested, 0.71% active | purified Giardia FBPA | A8B2U2; further: nearly all actives have a fitted effect of over 55% in size
Target sequence (A8B2U2 whole entry, looked up): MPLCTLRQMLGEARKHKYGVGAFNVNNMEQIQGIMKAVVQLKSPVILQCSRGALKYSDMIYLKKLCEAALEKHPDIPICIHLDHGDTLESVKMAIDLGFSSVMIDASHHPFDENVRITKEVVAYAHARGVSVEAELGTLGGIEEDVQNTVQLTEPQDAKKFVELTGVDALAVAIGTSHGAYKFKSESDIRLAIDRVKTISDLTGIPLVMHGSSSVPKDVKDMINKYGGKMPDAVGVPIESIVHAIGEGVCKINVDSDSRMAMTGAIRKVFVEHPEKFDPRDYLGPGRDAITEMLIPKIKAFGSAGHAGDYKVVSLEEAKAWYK
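40 nM FBPA preincubated 10 min at RT with compound (up to 57.5 uM final), then substrate plus GAPDH/TPI/NAD/arsenate coupling and diaphorase/resazurin added. Fluorescence read after 20 min at RT, 525/598 nm.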
Shiga inhibitor – A qHTS for Small Molecule Inhibitors of Shiga Toxin. Vero cells, Shiga toxin protein synthesis inhibition reporter. inhibition, % at 38.7 µM. 290,000 tested, 9.2% active. AID 2315, 2010; in the data active means inhibition mostly above about 28%, no sharp cut-off; inactive means mostly below about 43%
Large screens that a line does not name were inactive. Unless noted, the call rests on the fitted dose curve; in most records, active means well fitted curve in the direction sought with a large enough effect; inconclusive means small, poorly fitted or top-dose-only effect, or another doubt; inactive means no such curve, though single readings can be large; an effect the other way counts as inactive or inconclusive.

NC(N)=NCCC[C@H](N)C(=O)NCC(=O)N[C@@H](CC(=O)O)C(=O)O	none (no result: LmPK inh, Sm TGR block, TbPYK inhibitor)
O=c1c2sc3ccccc3c2n(Cc2cccc(Cl)c2)c(=O)n1Cc1ccccc1	none (no result: LmPK inh, Cycloheximide cs, FBPA Giardia inh, Shiga inhibitor)
O=C(NC12CC3CC(CC(C3)C1)C2)c1ccc([N+](=O)[O-])cc1	none
C=C1C(=O)O[C@H]2C[C@]3(C)C([C@@H](OC(=O)/C(C)=C/C)[C@H]12)[C@](C)(O)CC[C@H]3O (stereo partly drawn)	Sm TGR block 14µM, Cycloheximide cs 30
O=C(Nc1ccc2c(c1)N(C1CCCC1)C(=O)c1ccccc1S2)c1ccccc1	none (no result: LmPK inh, Cycloheximide cs, FBPA Giardia inh, Shiga inhibitor)
CCn1cc(C(=O)Nc2ccccc2C(=O)OC)cn1	none (no result: LmPK inh, Sm TGR block, Cycloheximide cs, FBPA Giardia inh, Shiga inhibitor)
Cc1ccccc1-c1noc(CNC(=O)c2ccco2)n1	none
Cc1ccc(C(=O)OCC(=O)c2ccc[nH]2)s1	Cycloheximide cs 30, Shiga inhibitor 76
O=C1NC(=O)C(=Cc2ccc(N3CCOCC3)cc2)C(=O)N1	Sm TGR block inconclusive, TbPYK inhibitor inconclusive
CCN(C(=O)COC(=O)c1cc(-c2ccc3cc(OC)ccc3c2)nc2ccccc12)C1CCS(=O)(=O)C1 (stereo not drawn)	Cycloheximide cs 30, Shiga inhibitor 43 (no result: TbPYK inhibitor)
O=C(COC(=O)c1cccnc1Cl)c1ccc(F)cc1	LmPK inh inconclusive, Cycloheximide cs 22, Shiga inhibitor 97
O=C(c1cc(COc2c(F)cccc2F)on1)N1CCC(c2ccccc2Cl)C1 (stereo not drawn)	Cycloheximide cs 51, Shiga inhibitor 82
CCC(C)NC(=O)Nc1ccc(Br)cc1 (stereo not drawn)	Cycloheximide cs 32.4, Shiga inhibitor 79.4
CN(C)c1ccc(/C=N/NC(=O)CNC(=O)/C=C/c2ccccc2)cc1	Cycloheximide cs 30, Shiga inhibitor 30 (no result: FBPA Giardia inh)
COc1ccc(-c2cc3nc(C)c(CCC(=O)NCc4ccccc4Cl)c(C)n3n2)c(OC)c1	none (no result: LmPK inh, Cycloheximide cs, FBPA Giardia inh, Shiga inhibitor)
CCOC(=O)c1cnn(-c2ccccc2)c1-n1cccc1C(=O)C(=O)Nc1ccccc1C(F)(F)F	none
O=c1[nH]c2cc3c(cc2cc1CN(Cc1cccs1)Cc1nnnn1Cc1ccco1)OCCO3	Sm TGR block 11µM, FBPA Giardia inh inconclusive
O=C(COC(=O)c1c2c(nc3ccccc13)CCCC2)c1cccs1	Cycloheximide cs 23
COc1ccc(N/C=C2\CCOC2=O)cc1	none
COc1ccc(-c2cccc(NS(=O)(=O)c3ccc(C)s3)c2)nn1	none (no result: LmPK inh, Cycloheximide cs, FBPA Giardia inh, Shiga inhibitor)
Clc1ccc(OCc2nc3ccccc3n2Cc2ccccc2)c(Cl)c1	none (no result: LmPK inh, Cycloheximide cs, FBPA Giardia inh, Shiga inhibitor)
CCN1C(=O)[C@H]2[C@H]3[C@H](O)[C@H](O)C/C(=N/OC[C@@H](O)COCc4ccco4)[C@@H]3CC[C@@H]2C1=O	none (no result: LmPK inh, Sm TGR block, TbPYK inhibitor, Cycloheximide cs, Shiga inhibitor)
O=C(NCCSc1ccccc1)c1ccccc1Cl	Cycloheximide cs 64, Shiga inhibitor 97
Brc1ccc2nc(N3CCN(c4ccccc4)CC3)sc2c1	Cycloheximide cs 47.4, Shiga inhibitor 155.7
CN(c1ccccc1)c1ccc(/C=N/NC(=O)CC#N)cc1	Cycloheximide cs 28, Shiga inhibitor 58
Cc1cc(C)c2c(N)c(C(=O)N/N=C/c3cccs3)sc2n1	Cycloheximide cs 53, Shiga inhibitor 92
O=C(NCCCN1CCOCC1)c1sc2cc(F)ccc2c1Cl	Cycloheximide cs 38, Shiga inhibitor 42
CCOc1ccc(C(=O)CCC(=O)NCC(=O)Nc2c(C)cccc2C)cc1	none (no result: LmPK inh, Cycloheximide cs, FBPA Giardia inh, Shiga inhibitor)
O=[N+]([O-])c1ccc(O)c(C=Nc2ccc3oc(Cc4ccc(Cl)cc4)nc3c2)c1	Sm TGR block 50µM, FBPA Giardia inh inconclusive (no result: TbPYK inhibitor)
N#Cc1ccc(C(=O)Nc2ccccc2-c2nc3ccccc3s2)c(F)c1	none (no result: LmPK inh, Cycloheximide cs, FBPA Giardia inh, Shiga inhibitor)
Brc1cccc(-c2nnc(-c3ccccc3)o2)c1	Cycloheximide cs 27.0, Shiga inhibitor 55.2
CC1C(c2ccccc2)=Nn2c(=O)n(-c3ccccc3)c(=O)n21 (stereo not drawn)	none (no result: LmPK inh, Sm TGR block, Cycloheximide cs, FBPA Giardia inh, Shiga inhibitor)
CC(=O)c1sc(NC(=O)CCS(=O)(=O)c2ccccc2)nc1C	Cycloheximide cs 57, Shiga inhibitor 58
Nc1ccc(Oc2ncccn2)cc1	Sm TGR block 35µM, FBPA Giardia inh inconclusive
COc1ccc(N=NC2=C(O)CC(C)(C)CC2=O)c(OC)c1	Shiga inhibitor 53
N=C1/C(=C\c2ccc(-c3cccc(C(=O)O)c3)o2)C(=O)N=C2SC=C(c3ccccc3)N12	Cycloheximide cs 26, Shiga inhibitor 56
O=C(NCCO)Nc1ccc2nc(-c3ccco3)c(-c3ccco3)nc2c1	none (no result: Sm TGR block, TbPYK inhibitor)
COC(=O)CCC(=O)COc1ccccc1C#N	Cycloheximide cs 27, Shiga inhibitor 62
Cc1ccc(CSc2ncnc3c2cnn3-c2ccc(C)cc2)cc1	Cycloheximide cs 15.3
Cc1nc2ccc(NC(=O)c3ccco3)cc2nc1C	Cycloheximide cs 17.3, Shiga inhibitor 58.9
COc1cccc(CNc2ccc(Br)cn2)c1O	Cycloheximide cs 43.4, Shiga inhibitor 71.7
COC(c1ccccc1)c1nnc(CCC(=O)N(C)CCc2ccccc2)o1 (stereo not drawn)	none
COc1cccc(CN2CCN(Cc3cccc4c3OCO4)CC2CCO)c1 (stereo not drawn)	Cycloheximide cs 19
COC1=C(OC)C(=O)c2ccccc2C1=O	none (no result: LmPK inh, Sm TGR block, TbPYK inhibitor, Cycloheximide cs, Shiga inhibitor)
Cc1cccc(NC(=S)N/N=C/c2cccc(O)c2)c1C	Cycloheximide cs 19.0
COc1cccc(OCCn2ccnc2)c1	none
CN(C)Cc1c(O)ccc2c3c(c(=O)oc12)CCCCC3	none

Bioassay records: PubChem, National Center for Advancing Translational Sciences (NCATS)
